Bioassay records deposited in PubChem by several laboratories.
Hits are enriched below; roughly 2.4% of the tested compounds scored in any of these assays.
Mcl1 Noxa PPI – disrupts binding of human Mcl-1 to Noxa peptide. Q07820. TR-FRET Mcl-1/Noxa peptide binding, 2 h. inhibition, % at 21.7 µM. 220,000 compounds, 1.5% hits. AID 1022;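 active = compounds that cut the protein-peptide binding signal by more than 50% relative to plate controls in a single-dose test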;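 note: His-tagged Mcl-1 with rhodamine Noxa BH3 peptide and terbium anti-His antibody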
Target sequence (Q07820 whole entry, looked up): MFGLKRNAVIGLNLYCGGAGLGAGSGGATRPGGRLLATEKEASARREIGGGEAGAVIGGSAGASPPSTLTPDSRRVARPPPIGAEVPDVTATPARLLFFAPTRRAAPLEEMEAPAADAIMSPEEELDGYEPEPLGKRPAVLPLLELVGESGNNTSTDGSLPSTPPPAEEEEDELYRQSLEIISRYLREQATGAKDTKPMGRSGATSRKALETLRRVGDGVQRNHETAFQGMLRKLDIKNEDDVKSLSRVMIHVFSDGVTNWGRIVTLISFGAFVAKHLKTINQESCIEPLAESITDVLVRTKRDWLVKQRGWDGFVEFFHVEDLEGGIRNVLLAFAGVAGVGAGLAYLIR
MCL1 BIM primary – disrupts human MCL1 binding to BIM-BH3 peptide. Q07820. inhibition, % at 10.9 µM. AID 2057. GST-MCL1 / FITC-Bim-BH3 fluorescence polarization. 320,000 compounds, 0.68% hits;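 active = inhibition above the mean inhibition of all tested compounds plus 3 SD, set per campaign, cut at about 40% in these data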;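 note: higher means more loss of mP so more displacement of Bim peptide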
Mcl1-Bid inh – Mcl-1/Bid interaction inhibition | TR-FRET Mcl-1/Bid-Dy647 peptide binding, 1536-well | inhibition, % at 21.7 µM | 220,000 compounds, 0.97% hits;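 active = compounds that cut the binding signal by more than half at the single screening dose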;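 note: His-tagged Mcl-1 with europium anti-His antibody binding Bid BH3 peptide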
zVAD death inh – L929 zVAD cell death inhibition. viability rescue, % at 10 µM. AID 1377. L929 zVAD necroptosis rescue, ATP luminescence, 24 h; with zVAD 60 µM. 220,000 compounds, 0.38% hits;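 active = activation, scaled between plate controls, above about 75%, limit read from the data; inactive = activation under that limit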
Bim-Mcl-1 – human Bim-Mcl-1 interaction inhibition; Bead-based flow cytometry, Bim peptide-Mcl-1 binding; inhibition, % at 10 µM; 190,000 compounds, 0.1% hits; AID 1009; in the data active = inhibition above about 40%
TNF death inh – TNF-alpha cell death inhibition in Jurkat FADD-/- cells; AID 463075; 220,000 compounds, 0.068% hits; activation (protection from cell death), % at 10 µM; Jurkat FADD-/- TNF necroptosis rescue, ATP luminescence, 24 h; 0 = TNF only, 100 = no-TNF cells;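 active = activation, meaning protection from cell death, of at least 50% relative to plate controls; inactive = activation below 50%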;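 note: necroptosis triggered by 40 ng/mL TNF-alpha added together with compound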
Bcl-xL conf – counter-screen for MCL1 inhibitors: confirmation of human Bcl-xL inhibitors | shares compounds with MCL1 BIM primary | GST-Bcl-xL / FITC-Bim BH3 peptide FP binding | inhibition, % at 10.9 µM | 1,700 compounds, 54% hits;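 active = inhibition above a cutoff equal to the mean inhibition of all tested compounds plus 3 SD, cut at about 30% in these data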
Target sequence (Q07817 whole entry, looked up): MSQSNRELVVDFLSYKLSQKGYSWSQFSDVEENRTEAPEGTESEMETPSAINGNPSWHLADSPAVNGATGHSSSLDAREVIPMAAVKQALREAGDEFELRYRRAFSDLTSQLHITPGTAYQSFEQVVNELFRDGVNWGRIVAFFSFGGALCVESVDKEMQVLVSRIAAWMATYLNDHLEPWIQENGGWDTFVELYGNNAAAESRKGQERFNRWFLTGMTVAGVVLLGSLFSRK
MCL1 BIM confirm – MCL1-BIM-BH3 interaction inhibition, confirmation. shares compounds with MCL1 BIM primary. GST-MCL1 / FITC-Bim-BH3 fluorescence polarization. inhibition, % at 10.9 µM. 1,700 compounds, 61% hits;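 active = inhibition above the average of all tested compounds plus 3 SD, cut at about 40% in these data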
Numbers stand for hits; . = inactive; / = no result shown; + = active, no number; ! = repeats disagree.

SMILES	Mcl1 Noxa PPI	MCL1 BIM primary	Mcl1-Bid inh	zVAD death inh	Bim-Mcl-1	TNF death inh	Bcl-xL conf	MCL1 BIM confirm
CC1=C[C@@H]2c3cccc4[nH]cc(c34)C[C@H]2N(C)C1	/	+	/	/	/	/	141	163
O=c1[nH]c2ccccc2n1CCCN1CCC(n2c(=O)[nH]c3cc(Cl)ccc32)CC1	.	54	.	.	.	.	.	.
COC(=O)C1=C(c2cccc(C#N)c2)C[C@@H]2CC[C@H]1N2C(=O)NC1Cc2ccccc2C1	/	.	/	/	/	/	/	/
O=c1[nH]c(=S)n(-c2ccc(Cl)cc2)c(O)c1C=Nc1ccc(N2CCOCC2)cc1	.	+	.	.	.	.	185	+
O=c1[nH]c(O)c(C=NCCc2ccccc2)c(=O)[nH]1	.	.	.	.	/	.	/	/
COC(=O)[C@@]1(C#N)[C@@H]2C=CC(C(C)=O)=CN2[C@@H](C(N)=O)[C@@H]1c1ccc(F)cc1	.	81	.	.	/	.	149	189
Cn1c(O)c(Cc2ccc(OCc3ccccc3)cc2)c(=O)n(C)c1=O	/	.	/	/	/	/	/	/
O=C(N/N=C/c1c(O)n(-c2cccc3ccccc23)c(=O)[nH]c1=O)c1ccncc1	.	.	.	.	/	.	/	/
CCN1/C(=C\C=C\C2=[N+](CC)c3ccccc3C2(C)C)C(C)(C)c2ccccc21	.	+	.	.	.	.	+	+
CCn1cc(C=C2C(=O)NC(=O)NC2=O)c2ccccc21	/	148	/	/	/	/	112	123
CC(C)[C@H]1C(=O)N2CCC[C@H]2[C@]2(O)O[C@](NC(=O)[C@@H]3C=C4c5cccc6[nH]cc(c56)C[C@H]4N(C)C3)(C(C)C)C(=O)N12	.	+	.	.	.	.	106	128
CN1CCN(c2ncnc3nc[nH]c23)CC1	.	.	.	.	.	.	/	/
CCOc1cccc(N2C(=O)/C(=C/c3ccco3)C(=O)NC2=S)c1	/	.	/	/	/	/	/	/
CC1=NCCc2c1[nH]c1cc(O)ccc21	/	+	/	/	/	/	+	+
CN(C(=O)COC(=O)c1cn(C)c2ccccc12)C1CCCCC1	/	.	/	/	/	/	/	/
O=C1NC(=O)N(c2cccc(Cl)c2)C(=O)/C1=C\c1ccc(Sc2nc3ccccc3[nH]2)o1	52	181	.	.	.	.	.	41
Cc1cnc[nH]1	/	.	/	/	/	/	/	/
O=c1[nH]c(O)c(/C=C2\C=Nc3ccc(OCc4ccccc4)cc32)c(=O)[nH]1	/	188	/	/	/	/	126	153
COc1ccc2c3c([nH]c2c1)C(C)=NCC3	.	.	.	.	.	.	/	/
CN1Cc2c(c(C#N)c(N)n(C)c2=S)CC1(C)C	.	103	.	.	.	.	144	185
COCCCNC(=O)Cn1cc(/C=C2\C(=O)NC(=O)N(c3ccccc3F)C2=O)c2ccccc21	/	100	/	/	/	/	117	133
C=CCN1CC[C@]23c4c5ccc(O)c4O[C@H]2C(=O)CC[C@@]3(O)[C@H]1C5	.	.	.	.	.	.	/	/
CCOc1cc2c(cc1OCC)-n1cccc1C(c1cc(C)c(OC)cc1C)NC2 (centres undefined)	/	.	/	/	/	/	/	/
CC(=O)c1ccc2c(c1)C1C(Cl)C(Sc3ccccc3[N+](=O)[O-])CC1C(C(=O)O)N2 (centres undefined)	110	64	.	.	.	.	.	.
Cc1oc(-c2ccc(F)cc2F)nc1CN1C[C@@H]2C[C@@H](C1)c1cccc(=O)n1C2	.	.	.	.	.	.	/	/
SMILES	Mcl1 Noxa PPI	MCL1 BIM primary	Mcl1-Bid inh	zVAD death inh	Bim-Mcl-1	TNF death inh	Bcl-xL conf	MCL1 BIM confirm
O=c1[nH]c(=O)n(Cc2ccc(F)cc2)c(O)c1C=Nc1ccc(Cl)cc1	.	.	.	.	.	.	/	/
Cc1cc(/C=C2\C(=O)NC(=O)N(Cc3ccccc3)C2=O)c(C)n1C1CC1	.	67	.	.	.	.	.	.
CCc1ccc2nc(N3CCC(C(=O)N4CCC5(CC4)OCCO5)CC3)sc2c1	.	.	.	.	.	.	/	/
Nc1cccc(N=Cc2c(O)n(Cc3ccc(F)cc3)c(=O)[nH]c2=O)c1	.	84	.	.	.	.	.	.
COC(=O)C1=C(c2cccc(OC)c2OC)C[C@@H]2CC[C@H]1N2C(=O)NCc1ccco1	/	.	/	/	/	/	/	/
O=c1[nH]c(=O)n(C2CCCCC2)c(O)c1C=Nc1ccc(N2CCOCC2)cc1	.	.	.	.	.	.	/	/
O=C(c1ccc2nc(-c3ccco3)c(-c3ccco3)nc2c1)N1CCC2(CC1)OCCO2	78	69	.	/	.	/	34	.
COCCNC(=O)CN1C(=O)CN=C(c2ccccc2)c2ccccc21	.	.	.	.	/	.	/	/
CCC(=O)N1CC(=O)Nc2ccc(F)cc2C1c1ccc(F)cc1 (centres undefined)	/	.	/	/	/	/	/	/
O=C(O)c1cccc2c1NC(C(=O)O)C1CC(Sc3ccccc3[N+](=O)[O-])C(Cl)C21 (centres undefined)	94	100	.	.	.	.	50	106
O=C(NC1CCCCC1)N1C[C@H]2C[C@@H](C1)c1cccc(=O)n1C2	/	.	/	/	/	/	/	/
CN1CCC2(CC1)C(C#N)=C(N)NC(S)=C2C#N	.	118!	.	.	.	.	90	104
O=c1[nH]c(=O)n(-c2cccc(F)c2)c(O)c1/C=C1\C=Nc2ccccc21	/	199	/	/	/	/	154	177
O=[N+]([O-])c1cccc(O)c1	/	.	/	/	/	/	/	/
CCOc1cccc(OCC)c2c(C)[n+](CC3CCCO3)c(C)c1-2 (centres undefined)	.	62	.	.	.	.	.	.
C=CCN1CCc2cccc3c2[C@H]1Cc1ccc(O)c(O)c1-3	/	43	/	/	/	/	33	67
O=C1NC(=S)NC(=O)C1=Cc1ccc2c(c1)CCN2CCCCl	100	74	.	.	/	.	.	.
O=[N+]([O-])c1cc(S(=O)(=O)c2ccc(O)c([N+](=O)[O-])c2)ccc1O	85	47	.	.	.	.	.	72
Nc1cc2nc3ccccc3nc2cc1N	51	140	.	.	/	.	+	+
CC(C)[C@@]1(NC(=O)[C@@H]2C[C@@H]3c4cccc5[nH]cc(c45)C[C@H]3N(C)C2)O[C@@]2(O)[C@@H]3CCCN3C(=O)[C@H](Cc3ccccc3)N2C1=O	.	.	.	.	.	.	/	/
Cn1c(O)c(C=NCCCCCCCCCCC(=O)O)c(=O)n(C)c1=O	.	.	.	.	/	.	/	/
O=C1NC(=S)N(c2ccccc2)C(=O)/C1=C/c1ccco1	/	53	/	/	/	/	.	.
O=C1NC(=O)N(c2ccccc2F)C(=O)/C1=C/c1ccc(Sc2nc3ccccc3[nH]2)o1	66	59	.	.	.	.	41	66
